Data as given in the supplement of paper PMC6522484.
± gives the standard deviation of the averaged measurements.

Key:
DLD1 [1] = assay: cell viability (CellTiter-Glo) relative to plate median (fraction of plate median); higher = more viable cells; details: 5 µM; treatment time 24 h; reporter: 7TFP
Outline: (§1)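 Each entry is a luminescence signal normalised to the plate median, averaged over independent replicates. The replicate count was two, and the cells were colorectal cancer lines with stable lentiviral TCF/Wnt firefly luciferase reporters exposed to library compounds at a final 5 µM for 24 h. Firefly luciferase and CellTiterGlo were measured on parallel plates.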

HCT116 = assay: as above; details: 5 µM; treatment time 24 h; reporter: TCF4/Wnt
Outline: as §1

SW480 [2] = assay: as above; details: 5 µM; treatment time 24 h; reporter: 7TFP
Outline: as §1

DLD1 [3] = assay: TCF/Wnt firefly luciferase reporter signal relative to plate median (fraction of plate median); higher = higher Wnt reporter signal; details: 5 µM; treatment time 24 h; reporter: 7TFP
Outline: as §1

SW480 [4] = assay: as above; details: 5 µM; treatment time 24 h; reporter: 7TFP
Outline: as §1

SMILES | cell viability (DLD1 [1]) | cell viability (HCT116) | cell viability (SW480 [2]) | TCF/Wnt firefly luciferase reporter signal (DLD1 [3]) | TCF/Wnt firefly luciferase reporter signal (SW480 [4])
CC[C@@]1(O)C(=O)OCc2c1cc1n(c2=O)Cc2cc3ccccc3nc2-1 | 0.91 ± 0.094 | 0.292 ± 0.067 | 0.925 ± 0.041 | 1.01 ± 0.12 | 0.911 ± 0.016
O=C1C(Cl)=C(Cl)C(=O)C(Cl)=C1Cl | 0.967 ± 0.061 | 0.977 ± 0.033 | 0.991 ± 0.028 | 0.997 ± 0.16 | 1.02 ± 0.065
CCCCCCCCC(=O)NCc1ccc(O)c(OC)c1 | 1.04 ± 0.064 | 0.972 ± 0.025 | 0.981 ± 0.056 | 0.792 ± 0.14 | 0.822 ± 0.061
CC1C=CC=CCCC=CC=CC=CC=CC(OC2OC(C)C(O)C(N)C2O)CC2OC(O)(CC(O)C(O)CCC(O)CC(O)CC(O)CC(=O)OC(C)C(C)C1O)CC(O)C2C(=O)O (stereo not given) | 0.932 ± 0.04 | 0.906 ± 0.023 | 0.973 ± 0.031 | 0.874 ± 0.0014 | 0.762 ± 0.0092
CC(C)(C#N)O[C@@H]1O[C@H](CO)[C@@H](O)[C@H](O)[C@H]1O | 0.945 ± 0.078 | 1.06 ± 0.014 | 0.992 ± 0.0014 | 0.953 ± 0.036 | 0.933 ± 0.036
CCN1C[C@]2(COC)[C@H](O)C[C@H](OC)[C@@]34[C@@H]5C[C@@]6(O)[C@H](OC(=O)c7ccccc7)[C@@H]5[C@@](OC(C)=O)([C@@H]([C@H](OC)[C@H]23)[C@@H]14)[C@@H](O)[C@@H]6OC | 0.943 ± 0.066 | 1.04 ± 0.05 | 1.02 ± 0.06 | 0.931 ± 0.057 | 0.955 ± 0.19
NC(=O)c1cc([N+](=O)[O-])cc([N+](=O)[O-])c1 | 1.01 ± 0.015 | 1.01 ± 0.093 | 0.98 ± 0.016 | 1.06 ± 0.05 | 0.923 ± 0.14
N#Cc1c(Cl)c(Cl)c(Cl)c(C#N)c1Cl | 0.687 ± 0.075 | 0.465 ± 0.13 | 1.01 ± 0.052 | 0.293 ± 0.14 | 0.286 ± 0.15
COc1cc2occc2c2oc(=O)ccc12 | 0.986 ± 0.076 | 0.941 ± 0.11 | 0.95 ± 0.026 | 1.06 ± 0.17 | 0.818 ± 0.11
CCCCOC(=O)c1ccccc1C(=O)OCCCC | 0.944 ± 0.044 | 0.98 ± 0.013 | 0.96 ± 0.071 | 0.847 ± 0.16 | 0.939 ± 0.03
CC(=O)CC1CCCCN1 (stereo not given) | 0.961 ± 0.055 | 1.03 ± 0.043 | 0.993 ± 0.0099 | 0.92 ± 0.09 | 0.977 ± 0.018
CC[C@@]1(O)C[C@H](O[C@H]2C[C@H](N(C)C)[C@H](O)[C@H](C)O2)c2c(cc3c(c2O)C(=O)c2c(O)ccc(O)c2C3=O)[C@H]1C(=O)OC | 0.893 ± 0.075 | 0.548 ± 0.029 | 1.05 ± 0.042 | 0.569 ± 0.068 | 0.711 ± 0.016
C=C1C2CC[C@@]3(C)[C@H](c4ccoc4)OC(=O)C[C@]13O[C@H]1CC(=O)C(C)(C)[C@H](C(OC(C)=O)C(=O)OC)[C@@]21C (stereo not given in full) | 1.025 ± 0.0071 | 1.13 ± 0.057 | 1 ± 0.014 | 1.16 ± 0.057 | 0.826 ± 0.048
C/C=C\C(=O)O[C@@H]1C[C@H]2O[C@@H]3C=C(C)C(=O)C[C@]3(C)[C@]1(C)[C@]21CO1 [Trichothecin] | 0.922 ± 0.018 | 0.807 ± 0.025 | 0.945 ± 0.023 | 0.733 ± 0.1 | 0.832 ± 0.067
Oc1cc(Cl)ccc1Oc1ccc(Cl)cc1Cl | 0.936 ± 0.078 | 0.913 ± 0.011 | 0.954 ± 0.021 | 0.983 ± 0.15 | 0.893 ± 0.021
N[C@H](CO)Cc1ccccc1 | 0.998 ± 0.059 | 0.982 ± 0.12 | 0.981 ± 0.0042 | 0.901 ± 0.09 | 0.761 ± 0.19
NCCc1c[nH]c2ccccc12 | 0.991 ± 0.041 | 1.03 ± 0.16 | 0.952 ± 0.061 | 0.988 ± 0.045 | 1.03 ± 0.021
C=CCc1cc(OC)c2c(c1OC)OCO2 | 0.962 ± 0.15 | 0.864 ± 0.057 | 0.994 ± 0.023 | 0.876 ± 0.099 | 0.976 ± 0.033
CCC(N)C(O)c1ccc(O)c(O)c1 (stereo not given) | 1.02 ± 0.055 | 1.1 ± 0.05 | 1.07 ± 0.057 | 1.03 ± 0.22 | 1.08 ± 0.071
[N-]=[N+]=CC(=O)OC[C@H](N)C(=O)O | 0.717 ± 0.18 | 0.887 ± 0.092 | 1.07 ± 0.028 | 0.977 ± 0.047 | 0.989 ± 0.044
CSc1nc(NC(C)C)nc(NC(C)C)n1 | 0.9725 ± 0.0035 | 0.92 ± 0.11 | 1 ± 0.014 | 1.06 | 1.07 ± 0.014
CC(=O)O[C@H]1C(=O)[C@@]2(C)[C@H]([C@H](OC(=O)c3ccccc3)[C@]3(O)C[C@H](O)C(C)=C1C3(C)C)[C@]1(OC(C)=O)CO[C@@H]1C[C@@H]2O | 0.951 ± 0.013 | 1.04 ± 0.021 | 0.9845 ± 0.0078 | 0.95 ± 0.028 | 0.887 ± 0.076
Oc1ccc(Cl)cc1Cc1cc(Cl)ccc1O | 0.881 ± 0.12 | 0.868 ± 0.0092 | 1.03 ± 0.035 | 0.883 ± 0.17 | 0.953 ± 0.081
C[C@]12CC[C@H]3[C@@H](CCC4=CC(=O)CC[C@@]43C)[C@@H]1CC[C@@H]2O | 1.03 ± 0.021 | 1.15 ± 0.17 | 1.045 ± 0.0071 | 0.967 ± 0.061 | 1.04 ± 0.092
NCCc1ccc(O)cc1 | 0.964 ± 0.11 | 0.93 ± 0.03 | 0.953 ± 0.036 | 0.993 ± 0.15 | 1.07 ± 0.014
COc1ccc2c(c1)[C@]13CCCC[C@@H]1[C@H](C2)N(C)CC3 | 1 ± 0.053 | 0.992 ± 0.096 | 1.02 ± 0.035 | 1.03 ± 0.14 | 1 ± 0.023
CC(C)C[C@H]1C(=O)N2CCC[C@H]2[C@]2(O)O[C@](NC(=O)[C@@H]3C=C4c5cccc6[nH]c(Br)c(c56)C[C@H]4N(C)C3)(C(C)C)C(=O)N12 | 1.05 ± 0.014 | 0.974 ± 0.08 | 1.07 ± 0.014 | 0.985 ± 0.021 | 0.931 ± 0.052
CC(=O)O[C@H]1C[C@@H](OC(C)=O)C(C)(C)C2C[C@@H](OC(C)=O)[C@]3(C)C(CC[C@@]4(C)[C@H](c5ccoc5)C(=O)[C@H]5O[C@]543)[C@]21C (stereo not given in full) | 0.99 ± 0.014 | 1.06 ± 0.19 | 1.02 ± 0.035 | 1.2 ± 0.057 | 1.09 ± 0.078
COC(=O)[C@H]1O[C@@H]2C[C@H]3O[C@@H](n4cnc5c(N)ncnc54)[C@H](OC)[C@H]3O[C@@]2(O)[C@@H](O)[C@@H]1O [Herbicidin B] | 0.988 ± 0.032 | 1.04 ± 0.081 | 1.05 ± 0.021 | 0.857 ± 0.061 | 0.945 ± 0.051
